Source: PubChem BioAssay (NCI)
This is part of a sample that, as a whole, favours compounds with a hit. Of some 79,000 tested, about 15% had one in any assay. Unmarked numbers belong to inactive results. The source made the active and inactive calls. Rule as the data show it: active = growth inhibition above about 70%; inactive = the rest.

How the values were obtained:
[1] = NCI Yeast Anticancer Drug Screen. Data for the rad50 strain (AID 155);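 also: 0% = growth of vehicle-only cultures of the same strain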; details: S. cerevisiae rad50 strain growth inhibition; at 50.0 µM; active compounds read high
Summary of the method: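 Readout: growth inhibition relative to vehicle-treated cultures. Compound exposure was carried out in a genetically defined yeast strain deficient in DNA damage repair.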

[2] = NCI Yeast Anticancer Drug Screen. Data for the mec2-1 strain (AID 157); details: S. cerevisiae mec2-1 strain, at 50.0 µM, active compounds read high
Summary of the method: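 Each compound was tested on mec2-1 yeast, a strain altered in DNA damage repair or cell cycle control. Growth inhibition is reported relative to vehicle.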

[3] = NCI Yeast Anticancer Drug Screen. Data for the sgs1 mgt1 strain (AID 161);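 also: 0% = growth of cultures given vehicle only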; details: S. cerevisiae sgs1 mgt1 strain, at 50.0 µM, active compounds read high
Summary of the method: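 Test agents were incubated with a DNA-repair-mutant yeast strain. Growth was then read and compared against vehicle-treated controls.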

[4] = NCI Yeast Anticancer Drug Screen. Data for the cln2 rad14 strain (AID 165);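 also: 0% = growth equal to vehicle treated cultures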; details: S. cerevisiae cln2 rad14 strain, at 50.0 µM, active compounds read high
Summary of the method: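 Test compounds were added to cln2 rad14 yeast cultures; inhibition of growth was then determined by comparison with vehicle treatment.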

[5] = NCI Yeast Anticancer Drug Screen. Data for the bub3 strain (AID 167); details: S. cerevisiae bub3 mutant strain, at 50.0 µM, active compounds read high
Summary of the method: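 Readout: yeast growth inhibition, expressed relative to vehicle-only wells. The test organism is a mutant strain from a panel with lesions in DNA repair or checkpoint genes.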

[6] = NCI Yeast Anticancer Drug Screen. Data for the mlh1 rad18 strain (AID 175); details: S. cerevisiae mlh1 rad18 strain growth inhibition; at 50.0 µM; active compounds read high
Summary of the method: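 Inhibition values reflect reduced growth of mutant yeast versus vehicle-treated controls following compound exposure; the mutations affect DNA damage repair.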

| SMILES | growth inhibition [1] [%] | growth inhibition [2] [%] | growth inhibition [3] [%] | growth inhibition [4] [%] | growth inhibition [5] [%] | growth inhibition [6] |
| --- | --- | --- | --- | --- | --- | --- |
| O=C(C[n+]1ccccc1-c1ccccn1)c1ccc(-c2ccccc2)cc1 | 7.9 | 10.7 | 22.4 | -14.7 | 1 | 34.6% |
| CC(=O)Oc1ccc2c(OC(C)=O)c(C)cc(OC(C)=O)c2c1 | 26.3 | 5.6 | 20.9 | 3.8 | 19.1 | 24.4% |
| CC(=O)NC(NCCN)(c1ccccc1)c1ccccc1 | -9.7 | -26.4 | -8.1 | 11.6 | 9.6 | -8.45% |
| O=C(Nc1ccc(Cl)c(Cl)c1)Oc1ccccc1Cl | -15.2 | -29.6 | -4.9 | -36 | -16.4 | -29.9% |
| COC(=O)C1(CC(=O)CC(=O)CC2(C(=O)OC)NC(=S)NC(=O)C2C#N)NC(=S)NC(=O)C1C#N (stereo unspecified) | -17.4 | 19.9 | -24.6 | 4.05 | 5.55 | 13.8% |
| N#C/C(=C\N1CC(=O)NC1=S)C(=O)c1ccc2ccccc2c1 | -20.4 | 15.6 | -26.2 | 13.5 | 3.25 | -17.4% |
| Nc1ccc(C(=O)NN2C(=O)C(Cl)C2c2cc(Br)ccc2O)cc1 (stereo unspecified) | 29.1 | 11.6 | 30.7 | -32.1 | 29.1 | 10.8% |
| CC12CCCC1C1CC=C3CC(SC4CCC5(C)C(=CCC6C7CCCC7(C)CCC65)C4)CCC3(C)C1CC2 (stereo unspecified) | -2.05 | -0.25 | -21.5 | -37.9 | -17.6 | -21.6% |
| O=C(CCCCC(=O)OC1CCCCC1)OC1CCCCC1 | -4.95 | 3.65 | -6.45 | -60.3 | -1.05 | 10.8% |
| CC(C)(Cc1ccc(Cl)cc1)NC(N)=O | -35.5 | -73.7 | -21.4 | 3.1 | -44.1 | -31.8% |
| CC(C)C1=CC2=C(C(=O)C1=O)C13CCCC(C)(C)C1CC2OC3=O (stereo unspecified) | 14.3 | -45.1 | 23.6 | -12.3 | -2.6 | 85.5% (active) |
| CCc1ccc(Cc2ccc(CC)c(NC(=O)C(=O)C3NC(=S)NC3=O)c2CC)c(CC)c1NC(=O)C(=O)C1NC(=S)NC1=O (stereo unspecified) | -5.2 | -9.5 | 5.25 | 5.1 | 3.85 | -3.65% |
| c1ccc(-c2nc3ccccc3nc2-c2ccc(-c3ccc(-c4nc5ccccc5nc4-c4ccccc4)cc3)cc2)cc1 | 16.1 | 5.8 | -13.8 | 21.3 | -0.4 | 4.1% |
| CCCCn1cnc2ccc3[nH]c(C)nc3c2c1=O | 29.4 | -4.85 | 34.1 | -3.55 | -6.35 | 21.4% |
| COc1cc2c(c([N+](=O)[O-])c1)NC(=O)CS2 | -81.2 | -60.5 | -17.2 | -4.5 | 0.95 | -28.1% |
| COc1ccc(-c2nnc(N)o2)cc1OC | -34 | -10.3 | -16.1 | 6.35 | -13.9 | -24.9% |
| Cc1cc(N(CCC#N)CCC#N)ccc1/C(N=Nc1ccc([N+](=O)[O-])cc1)=N\NC(=O)c1cc(Cl)ccc1O | 18.9 | 8.8 | -5 | 6.85 | -26.4 | 9.1% |
| O=C(CCCCCCCCC(=O)NC1CCCCC1)NC1CCCCC1 | -13.2 | -26.5 | -21.6 | -20.8 | -19 | -5.4% |
| CC(C)(C)c1ccc(C(=O)N2CCOC23CCCCC3)cc1 | -11.7 | -20.1 | 7.25 | 3.2 | 17.1 | -38.5% |
| Cc1nc(Nc2ccccc2Cl)sc1C(=O)CC(=O)C(N)=O | 37.1 | 20.9 | 39.4 | 24.1 | 2.7 | 48.6% |
| COc1cccc2cc(-c3c[nH]c4ccccc34)c(=O)oc12 | 1 | 11.2 | 11.2 | 7 | 1.65 | 0.75% |

| SMILES | growth inhibition [1] [%] | growth inhibition [2] [%] | growth inhibition [3] [%] | growth inhibition [4] [%] | growth inhibition [5] [%] | growth inhibition [6] |
| --- | --- | --- | --- | --- | --- | --- |
| CCOC(=O)Nc1nn(-c2ccc3ccccc3n2)c(=O)[nH]1 | 15.7 | 1.65 | 10.7 | 11.9 | 7.75 | 13.7% |
| CN(C)CC1CCC/C(=C\c2ccccc2)C1=O (stereo unspecified) | 37.1 | 41.8 | 47.8 | 32.5 | 38.5 | 16.7% |
| c1ccc(Nc2cc(Nc3ccccc3)ncn2)cc1 | 4.4 | -20.5 | 3.8 | -6.5 | -2.2 | 2.35% |
| COc1cc(C2SCC(=O)N2NC(=O)c2ccc(NC(C)=O)cc2)cc(OC)c1OC (stereo unspecified) | -11.8 | -3.95 | -5.2 | 6.15 | -12.4 | -12.2% |
| O=C1OC2C(I)C3C(C4CCCCC4)C1C23 (stereo unspecified) | 8.3 | -3.85 | 31.8 | 17 | 65.8 | 7.7% |
| CCOC(=O)CCC(NC(=O)c1ccc(Nc2nc3ccccc3nc2C(=O)OCC)cc1)C(=O)OCC (stereo unspecified) | 11.8 | 2.55 | 9.1 | 15.4 | 25.8 | 19.1% |
| Nc1nc2c(c(-c3nc(N)nc4c3CCC4)n1)CCC2 | 9.7 | 15.4 | 11.6 | 7 | -1.75 | 10.8% |
| O=C(Nc1ccc([N+](=O)[O-])cc1)Nc1nccnn1 | 5.15 | -13.1 | 10.6 | -39.9 | 8.4 | -0.8% |
| O=C1/C(=C/c2cccc3ccccc23)Cc2ccccc21 | -6.55 | -25.6 | -11.6 | -5.65 | 18.1 | 7.7% |
| COC(=O)C1=CO[C@@H](C)[C@@H]2Cn3ccc4c5ccccc5nc-4c3C[C@H]12 | 2.4 | -17.4 | 14 | 4.5 | -3.9 | 1.4% |
| CN(C)CC(Oc1ccccc1)C(=O)c1ccccc1 (stereo unspecified) | -3.2 | -10.2 | 29.8 | -26.3 | -16.9 | -5.15% |
| O=C(O)CNC(=O)c1cccc(Cl)c1 | 12.4 | 12.3 | 14.7 | 13.3 | 16.9 | 14.6% |
| NC(=O)CSCC(N)C(=O)O (stereo unspecified) | -9.75 | -26.4 | -13.1 | -21.9 | -28.5 | -20% |
| CCCC(CCC)=C1C(=O)N=C(N)NC1=O | -6.45 | 4.9 | -2.7 | -9.05 | -7.35 | -16% |
| C=CCc1cc(Br)ccc1O | 20.7 | 5.9 | -9.85 | 11.1 | -17.4 | 33.5% |
| Cc1c(C2CCSc3ccccc3N2)sc2ccccc12 (stereo unspecified) | -17.2 | -27.4 | 11.3 | 14.6 | 4.65 | 7.2% |
| CCC1=C[C@H]2CN(CCc3c([nH]c4ccccc34)[C@@](C(=O)OC)(c3cc4c(cc3OC)N(C)[C@H]3[C@@](O)(C(=O)NC)[C@H](OC(C)=O)[C@]5(CC)C=CCN6CC[C@]43[C@@H]65)C2)C1 | 2.65 | -1.75 | 12.8 | -2.05 | 16.4 | -12.4% |
| O=c1[nH]c(=O)n(COCCO)cc1-c1ccccc1 | -8.75 | -5.65 | 1.9 | 5.75 | -1.25 | -2.9% |
| Cc1nc2scc(C)c2c(=S)[nH]1 | -0.85 | 1.5 | 6.75 | -38.9 | -11.8 | -2.45% |
| O=S1(=O)CC(c2ccccc2)(c2ccccc2)Nc2ccccc21 | -6.55 | -14.8 | 0.45 | -5.65 | -11.3 | -18.1% |
